Experimental data as given in PubChem BioAssay AID703 (NMMLSC, 2007).
Calls of active or inactive are those of the source. The rule behind the calls is not given here.

target: Integrin alpha-4 (Homo sapiens) (UniProt P13612); experiment: VLA-4 ligand binding increase, concentration series – cell-based, LDV-FITC binding, flow cytometry, dose response (AID 703); details: Jurkat cells, hits give high values
Sequence (P13612 whole entry, looked up): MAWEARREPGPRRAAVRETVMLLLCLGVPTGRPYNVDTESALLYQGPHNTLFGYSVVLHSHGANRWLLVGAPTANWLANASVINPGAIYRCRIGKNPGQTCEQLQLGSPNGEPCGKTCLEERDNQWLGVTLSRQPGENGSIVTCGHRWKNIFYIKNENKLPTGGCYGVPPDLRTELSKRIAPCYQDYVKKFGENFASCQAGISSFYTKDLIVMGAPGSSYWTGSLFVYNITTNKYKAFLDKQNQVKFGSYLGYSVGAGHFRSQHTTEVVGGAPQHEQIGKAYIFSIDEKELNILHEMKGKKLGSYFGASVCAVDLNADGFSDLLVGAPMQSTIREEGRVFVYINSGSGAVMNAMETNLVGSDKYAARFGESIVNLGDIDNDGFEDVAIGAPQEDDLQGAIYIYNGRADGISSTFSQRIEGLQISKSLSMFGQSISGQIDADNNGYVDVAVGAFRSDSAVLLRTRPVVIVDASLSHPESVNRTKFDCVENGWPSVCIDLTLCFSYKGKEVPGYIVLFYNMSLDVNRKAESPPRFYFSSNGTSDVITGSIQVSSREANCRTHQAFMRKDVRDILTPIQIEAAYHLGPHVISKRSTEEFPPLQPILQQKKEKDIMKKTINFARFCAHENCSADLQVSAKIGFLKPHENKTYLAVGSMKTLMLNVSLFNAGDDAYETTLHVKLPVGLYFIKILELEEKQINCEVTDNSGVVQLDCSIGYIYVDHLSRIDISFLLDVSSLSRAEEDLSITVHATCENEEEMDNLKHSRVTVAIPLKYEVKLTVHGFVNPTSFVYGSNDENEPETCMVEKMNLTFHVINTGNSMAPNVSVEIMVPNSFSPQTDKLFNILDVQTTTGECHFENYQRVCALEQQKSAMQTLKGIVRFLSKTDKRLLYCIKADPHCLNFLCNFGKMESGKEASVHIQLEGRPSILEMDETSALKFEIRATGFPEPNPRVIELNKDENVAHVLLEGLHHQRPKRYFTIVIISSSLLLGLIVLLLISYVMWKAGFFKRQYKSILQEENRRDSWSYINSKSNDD

Activation at 0 C, inactive:
COC(=O)C1CCN(C(=O)NC(C)(C)C)CC1 0, N#Cc1c(N2CCCC2)nc(N)c2c(N)nc(N3CCCC3)cc12 0, CCCCC[C@H](O)/C=C/[C@H]1C=CC(=O)[C@@H]1C/C=C\CCCC(=O)O 0, CN(C)CCCN1c2ccccc2Sc2ccc(C(F)(F)F)cc21 0
